Our source for the outcome and AC50 values is PubChem BioAssay (EPA / NIEHS).

The structures appear in SMILES notation. Several values for one entry are separate records, joined by “and”; a condition that tells them apart may be missing. Equal entries are not always repeated. Inconclusive results are not listed. Some structures have more than one record in an assay (separate samples or runs), and their calls can disagree. Activity calls are given as the source filed them. Rule for the calls: active = hit-call score of the fitted dose curve at least 0.9, where 1 is the maximum; inconclusive = response in the unintended direction; inactive = score below 0.9.

The target in experiment [1] is Cellular tumor antigen p53 (Homo sapiens) (UniProt P04637). The experiment can be described thus: TOX21_p53_BLA_p2_ratio: Tox21 HCT-116 p53 Agonism Beta-lactamase Assay, Ratio, Phase 2 (AID 2283592). An outline of the steps: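 HCT116 p53-bla; 4000 cells/well; 5 h pre-incubation; cpd in DMSO, 217-fold dilution; 16 h 37C/5% CO2; CCF4-AM 2 h RT; Ex 405, Em 460/530 ratio; DMSO = baseline; positive fitting direction.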
Cellular tumor antigen p53 (Homo sapiens), sequence (P04637 whole entry, looked up): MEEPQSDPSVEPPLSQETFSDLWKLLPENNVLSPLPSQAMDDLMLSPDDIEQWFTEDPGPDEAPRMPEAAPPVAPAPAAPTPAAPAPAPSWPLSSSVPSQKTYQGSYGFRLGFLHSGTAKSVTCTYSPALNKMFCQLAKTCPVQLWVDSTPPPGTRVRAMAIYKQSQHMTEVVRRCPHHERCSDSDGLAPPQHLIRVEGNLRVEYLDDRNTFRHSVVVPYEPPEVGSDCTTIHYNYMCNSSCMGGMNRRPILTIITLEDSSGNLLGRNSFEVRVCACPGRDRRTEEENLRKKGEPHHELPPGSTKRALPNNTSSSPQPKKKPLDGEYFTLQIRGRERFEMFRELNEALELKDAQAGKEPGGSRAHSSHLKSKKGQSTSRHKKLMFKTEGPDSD

A short description of experiment [2]: TOX21_p53_BLA_p3_viability: Viability Assessment in the Tox21 HCT-116 p53 Agonism Beta-lactamase Assay, Phase 3 (AID 2283593).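 Note: cells exposed to compound for 16 h before reading.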 An outline of the steps: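 HCT-116 cells (4000/well) rested 5 h at 37C, then got DMSO compounds by pin tool (217-fold dilution) for 16 h at 37C, 5% CO2. After the bla read, CellTiter-Glo was added and luminescence read at 30 min, room temperature.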

For experiment [3], the target named is Cellular tumor antigen p53 (Homo sapiens) (UniProt P04637). Briefly: TOX21_p53_BLA_p3_ratio: Tox21 HCT-116 p53 Agonism Beta-lactamase Assay, Ratio, Phase 3 (AID 2283596). An outline of the steps:
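HCT116 p53-bla cells (4000/well) given compound in DMSO (217-fold dilution) after 5 h, incubated 16 h at 37C. CCF4-AM substrate 2 h at room temperature; 460/530 nm emission ratio, gain fitted against DMSO.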

Experiment [4] can be described thus: TOX21_p53_BLA_p5_viability: Viability Assessment in the Tox21 HCT-116 p53 Agonism Beta-lactamase Assay, Phase 5 (AID 2283600). An outline of the steps:
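4000 cells/well; 5 h pre-incubation; DMSO compounds pin-transferred, 217-fold dilution; 16 h, 37C/5% CO2; CCF4-AM 2 h RT; CellTiter-Glo 30 min RT; luminescence.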

Experiment [5] concerns the target Cellular tumor antigen p53 (Homo sapiens) (UniProt P04637). Briefly: TOX21_p53_BLA_p4_ratio: Tox21 HCT-116 p53 Agonism Beta-lactamase Assay, Ratio, Phase 4 (AID 2283601). An outline of the steps: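 HCT116 cells carrying an inducible beta-lactamase reporter were plated at 4000 cells/well, rested 5 h, then exposed to compounds in DMSO (217-fold dilution) for 16 h at 37C. CCF4-AM substrate was loaded 2 h at room temperature; 460/530 nm emission ratio scored gain-of-signal versus DMSO.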

Experiment [6] can be described thus: TOX21_p53_BLA_p4_viability: Viability Assessment in the Tox21 HCT-116 p53 Agonism Beta-lactamase Assay, Phase 4 (AID 2283597).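 Note: hits lower the luminescence signal meaning cytotoxicity.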 In a few lines: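 Cells plated, 5 h pre-incubation; DMSO compounds pinned (217-fold dilution); 16 h, 37C/5% CO2; CCF4-AM 2 h RT; CellTiter-Glo 30 min RT; luminescence read.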
Experiment [7] addresses Cellular tumor antigen p53 (Homo sapiens) (UniProt P04637). Briefly: TOX21_p53_BLA_p5_ratio: Tox21 HCT-116 p53 Agonism Beta-lactamase Assay, Ratio, Phase 5 (AID 2283599). An outline of the steps:
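HCT-116 cells carrying a p53-inducible beta-lactamase reporter were seeded at 4000 cells/well and dosed after 5 h with compound in DMSO (217-fold dilution). After 16 h at 37C, CCF4-AM substrate was added for 2 h, and the 460/530 nm emission ratio was scored as gain-of-signal versus DMSO.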

As to `Clc1cc(Cl)c(Cl)nc1Cl`, the result in experiment [1], in experiment [2], in experiment [3], in experiment [4] and in experiment [5] was inactive.
Take `COC(=O)CCC[N+](C)(C)C`: the result in experiment [1], in experiment [2], in experiment [3] and in experiment [4] was inactive.
For the molecule `CC=C(C)C(=O)OCCC(C)CCC=C(C)C` (configuration not stated), the result in experiment [1], in experiment [2] and in experiment [6] was inactive.
Regarding `CN(C(=O)C(Cl)Cl)c1ccc(OC(=O)c2ccco2)cc1`, the result in experiment [1], in experiment [2] and in experiment [6] was inactive.
On to `CC1(C)C(\C=C/C=C\C=C/C=C2/N(CCCCS(=O)(=O)O)c3ccc4ccccc4c3C2(C)C)=[N+](CCCCS(=O)(=O)[O-])c2ccc3ccccc3c21`, for which the result in experiment [1], in experiment [2], in experiment [6], in experiment [4] and in experiment [5] was inactive.
In the case of `NC(=O)c1ncn([C@@H]2O[C@H](CO)[C@@H](O)[C@H]2O)n1`, the concentration at half-maximal activity (AC50) in experiment [1] was 32.2 µM (active) and 20.3 µM (active); in experiment [3], 17 µM (active); in experiment [7] it was 45.7 µM (active); in experiment [5] it was 15.6 µM (active). Further, the molecule was called inactive in experiment [6] and in experiment [7].
With `Fc1ccc([C@@H]2CCNC[C@H]2COc2ccc3c(c2)OCO3)cc1`, the outcome in experiment [1], in experiment [2], in experiment [7], in experiment [4] and in experiment [5] was inactive. Also, the AC50 in experiment [6] was 37.4 µM (active).
Turning to `ICCc1ccccc1`, the outcome in experiment [1], in experiment [2], in experiment [6], in experiment [7] and in experiment [5] was inactive.
On to `Cc1cccc2sc(N)nc12`, for which the outcome in experiment [1], in experiment [2], in experiment [6], in experiment [7], in experiment [4] and in experiment [5] was inactive.
With `COC[C@H](c1ccc(C(F)(F)F)cc1)N1CCN(C2(C)CCN(C(=O)c3c(C)ncnc3C)CC2)C[C@H]1C`, the result in experiment [1], in experiment [2], in experiment [6], in experiment [7], in experiment [4] and in experiment [5] was inactive.
Consider `Cc1ccc2nc(-c3ccc(N)cc3)sc2c1S(=O)(=O)O`, for which the outcome in experiment [1], in experiment [2], in experiment [6], in experiment [7] and in experiment [5] was inactive.
Regarding `CCSc1ccc2c(c1)N(CCCN1CCN(C)CC1)c1ccccc1S2`, the result in experiment [1], in experiment [2], in experiment [6], in experiment [7], in experiment [4] and in experiment [5] was inactive.
On to `c1cnccn1`, for which the outcome in experiment [1], in experiment [2], in experiment [7] and in experiment [4] was inactive.
`CC(=O)Nc1c(I)c(C(=O)O)c(I)c(N(C)C(C)=O)c1I`: the outcome in experiment [1], in experiment [2], in experiment [6], in experiment [7], in experiment [4] and in experiment [5] was inactive.
Regarding `O=C(CCCCCCCCCCCCC1CCCC1)Nc1ccc(S(=O)(=O)c2ccc(NC(=O)CCCCCCCCCCCCC3CCCC3)cc2)cc1`, the result in experiment [1], in experiment [2], in experiment [6], in experiment [7] and in experiment [5] was inactive.
For `Cc1cc(C)c(NC(=O)CN(CC(=O)O)CC(=O)O)c(C)c1Br`, the result in experiment [1], in experiment [2], in experiment [7], in experiment [4] and in experiment [5] was inactive.
As for `FC(F)(F)c1ccc(Cl)cc1Cl`, the outcome in experiment [1], in experiment [2], in experiment [6], in experiment [7] and in experiment [5] was inactive.
Turning to `CN1[C@@H]2CCC[C@H]1CC(NC(=O)c1nn(C)c3ccccc13)C2` (some centres not stated), the result in experiment [1], in experiment [2], in experiment [6] and in experiment [4] was inactive.
Take `CN(C)c1ccc(/C=C/c2ccc([N+](=O)[O-])cc2)cc1`: the result in experiment [1], in experiment [3] and in experiment [6] was inactive.
`C[C@H](Cc1ccc(O)c(O)c1)[C@@H](C)Cc1ccc(O)c(O)c1`: the outcome in experiment [1], in experiment [2], in experiment [7] and in experiment [5] was inactive. In experiment [6], the AC50 is 25.9 µM (active).
Turning to `CCCCCCCCCCCCCCCCCCCl`, the result in experiment [1], in experiment [2], in experiment [6], in experiment [7], in experiment [4] and in experiment [5] was inactive.
With `N[C@@H](Cc1cnc[nH]1)C(=O)O`, the result in experiment [1], in experiment [2], in experiment [6] and in experiment [4] was inactive.
With `C[C@@H](CN1CC(=O)NC(=O)C1)N1CC(=O)NC(=O)C1`, the result in experiment [1], in experiment [2], in experiment [6] and in experiment [4] was inactive.
With `NS(=O)(=O)c1ccc(NC(=O)CCC(=O)O)cc1`, the outcome in experiment [1], in experiment [2], in experiment [6], in experiment [7], in experiment [4] and in experiment [5] was inactive.
